Assay results taken from PubChem BioAssay AID1159580 (chemical genetic matrix, 2015).
Among all 5,500 compounds or so, about 2,000 (36%) were called active. Inconclusive results (about 18%) are left out. Rule as the data show it: active = normalized growth mostly below about 0.91 (no sharp cut-off); inconclusive = no clear call, values can overlap the other calls; inactive = mostly above about 0.92. The list shows a part of the results.

Experiment: chemical genetic growth profiling, strain panel (AID 1159580);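 also: tested at 20 µM; growth read once vehicle control cultures reached saturation at 30 °C; 1 = growth at the plate median or of vehicle wells; lower values mean less growth of the strain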
Conditions: growth OD

Measured: normalized growth

CN[C@H](CC(=O)O)C(=O)O
inactive: S. cerevisiae deletion strains, locus YJR066W, strain TOR1, active compounds read low 0.949 | S. cerevisiae deletion strains, locus YJR075W, strain HOC1, active compounds read low 0.988 | S. cerevisiae deletion strains, locus YKL009W, strain mrt4, active compounds read low 0.938 | S. cerevisiae deletion strains, locus YKL068W, active compounds read low 1.01 | S. cerevisiae deletion strains, locus YKL085W, strain MDH1 (second series), active compounds read low 1.01 | S. cerevisiae deletion strains, locus YKL085W, strain MDH1, active compounds read low 1.01 | S. cerevisiae deletion strains, locus YKL160W, strain elf1, active compounds read low 1.02 | S. cerevisiae deletion strains, locus YKL190W, strain CNB1, active compounds read low 0.999 | S. cerevisiae deletion strains, locus YKR001C, strain vps1, active compounds read low 0.989 | S. cerevisiae deletion strains, locus YKR026C, strain gcn3, active compounds read low 1.02 | S. cerevisiae deletion strains, locus YKR091W, strain srl3, active compounds read low 1.02 | S. cerevisiae deletion strains, locus YLL001W, strain dnm1, active compounds read low 1.03 | S. cerevisiae deletion strains, locus YLL026W, active compounds read low 1.03 | S. cerevisiae deletion strains, locus YLL041C, strain sdh2, active compounds read low 1.01 | S. cerevisiae deletion strains, locus YLR027C, strain aat2, active compounds read low 1.03 | S. cerevisiae deletion strains, locus YLR039C, strain RIC1, active compounds read low 0.962 | S. cerevisiae deletion strains, locus YLR058C, strain SHM2, active compounds read low 0.989 | S. cerevisiae deletion strains, locus YLR102C, strain apc9, active compounds read low 0.989 | S. cerevisiae deletion strains, locus YLR113W, strain HOG1, active compounds read low 1.07 | S. cerevisiae deletion strains, locus YLR221C, strain rsa3, active compounds read low 1 | S. cerevisiae deletion strains, locus YLR258W, strain gsy2, active compounds read low 1.02 | S. cerevisiae deletion strains, locus YLR262C, strain YPT6 (second series), active compounds read low 1.01 | S. cerevisiae deletion strains, locus YLR262C, strain YPT6, active compounds read low 0.936 | S. cerevisiae deletion strains, locus YLR268W, strain sec22, active compounds read low 0.991 | S. cerevisiae deletion strains, locus YLR320W, strain mms22, active compounds read low 0.992 | S. cerevisiae deletion strains, locus YLR330W, strain CHS5, active compounds read low 0.991 | S. cerevisiae deletion strains, locus YLR342W, strain FKS1 (second series), active compounds read low 0.983 | S. cerevisiae deletion strains, locus YLR342W, strain FKS1, active compounds read low 1.02 | S. cerevisiae deletion strains, locus YLR357W, strain rsc2, active compounds read low 0.995 | S. cerevisiae deletion strains, locus YLR370C, strain arc18, active compounds read low 1.02 | S. cerevisiae deletion strains, locus YLR371W, strain rom2, active compounds read low 0.997 | S. cerevisiae deletion strains, locus YLR384C, strain iki3, active compounds read low 1.03 | S. cerevisiae deletion strains, locus YLR418C, strain cdc73, active compounds read low 0.947 | S. cerevisiae deletion strains, locus YML016C, strain PPZ1, active compounds read low 0.989 | S. cerevisiae deletion strains, locus YML032C, strain rad52, active compounds read low 0.964 | S. cerevisiae deletion strains, locus YML120C, strain ndi1, active compounds read low 1.03 | S. cerevisiae deletion strains, locus YML124C, strain tub3, active compounds read low 0.99 | S. cerevisiae deletion strains, locus YMR058W, strain fet3, active compounds read low 1.01 | S. cerevisiae deletion strains, locus YMR078C, strain ctf18, active compounds read low 0.98 | S. cerevisiae deletion strains, locus YMR125W, strain sto1, active compounds read low 1.08 | S. cerevisiae deletion strains, locus YMR129W, active compounds read low 1.01 | S. cerevisiae deletion strains, locus YMR205C, strain PFK2, active compounds read low 1.03 | S. cerevisiae deletion strains, locus YMR223W, strain ubp8, active compounds read low 0.937 | S. cerevisiae deletion strains, locus YMR231W, strain pep5, active compounds read low 0.998 | S. cerevisiae deletion strains, locus YMR307W, strain GAS1, active compounds read low 0.89 | S. cerevisiae deletion strains, locus YNL067W, strain RPL9B, active compounds read low 1.02 | S. cerevisiae deletion strains, locus YNL071W, strain lat1, active compounds read low 1.02 | S. cerevisiae deletion strains, locus YNL153C, strain GIM3, active compounds read low 1.03 | S. cerevisiae deletion strains, locus YNL183C, strain NPR1, active compounds read low 0.992 | S. cerevisiae deletion strains, locus YNL209W, strain ssb2, active compounds read low 1.01 | S. cerevisiae deletion strains, locus YNL233W, strain BNI4, active compounds read low 1.01 | S. cerevisiae deletion strains, locus YNL248C, strain rpa49, active compounds read low 0.98 | S. cerevisiae deletion strains, locus YNL250W, strain rad50, active compounds read low 0.941 | S. cerevisiae deletion strains, locus YNL271C, strain bni1, active compounds read low 0.977 | S. cerevisiae deletion strains, locus YNL298W, strain CLA4, active compounds read low 0.972 | S. cerevisiae deletion strains, locus YNL307C, strain MCK1, active compounds read low 0.976 | S. cerevisiae deletion strains, locus YNL322C, strain KRE1 (second series), active compounds read low 1.03 | S. cerevisiae deletion strains, locus YNR049C, strain mso1, active compounds read low 1.02 | S. cerevisiae deletion strains, locus YNR052C, strain pop2, active compounds read low 0.978 | S. cerevisiae deletion strains, locus YOL006C, strain TOP1, active compounds read low 1.06 | S. cerevisiae deletion strains, locus YOL012C, strain htz1 0.629 | S. cerevisiae deletion strains, locus YOL147C, strain pex11, active compounds read low 0.984 | S. cerevisiae deletion strains, locus YOR001W, strain rrp6, active compounds read low 1.02 | S. cerevisiae deletion strains, locus YOR061W, strain CKA2, active compounds read low 0.994 | S. cerevisiae deletion strains, locus YOR069W, strain VPS5, active compounds read low 0.991 | S. cerevisiae deletion strains, locus YOR070C, strain gyp1, active compounds read low 1.01 | S. cerevisiae deletion strains, locus YOR080W, strain dia2, active compounds read low 1.03 | S. cerevisiae deletion strains, locus YOR083W, strain WHI5, active compounds read low 1.02 | S. cerevisiae deletion strains, locus YOR106W, strain vam3, active compounds read low 1.01 | S. cerevisiae deletion strains, locus YOR136W, strain idh2, active compounds read low 0.991 | S. cerevisiae deletion strains, locus YOR144C, strain elg1, active compounds read low 0.99 | S. cerevisiae deletion strains, locus YOR184W, strain ser1, active compounds read low 0.936 | S. cerevisiae deletion strains, locus YOR231W, strain MKK1, active compounds read low 1.1 | S. cerevisiae deletion strains, locus YOR265W, strain rbl2, active compounds read low 1.03 | S. cerevisiae deletion strains, locus YOR270C, strain vph1, active compounds read low 1 | S. cerevisiae deletion strains, locus YOR290C, strain snf2, active compounds read low 1.01 | S. cerevisiae deletion strains, locus YOR316C, strain cot1, active compounds read low 0.991 | S. cerevisiae deletion strains, locus YPL051W, strain arl3, active compounds read low 1.02 | S. cerevisiae deletion strains, locus YPL078C, strain atp4, active compounds read low 0.989 | S. cerevisiae deletion strains, locus YPL106C, strain sse1, active compounds read low 1.04 | S. cerevisiae deletion strains, locus YPL240C, strain hsp82, active compounds read low 1.04 | S. cerevisiae deletion strains, locus YPL256C, strain CLN2, active compounds read low 1.06 | S. cerevisiae deletion strains, locus YPR119W, strain clb2, active compounds read low 0.987 | S. cerevisiae deletion strains, locus YPR141C, strain kar3, active compounds read low 0.985 | S. cerevisiae deletion strains, locus YPR163C, strain tif3, active compounds read low 0.995 | S. cerevisiae deletion strains, locus YPR167C, strain met16, active compounds read low 0.981 | S. cerevisiae deletion strains, strain wtn01, active compounds read low 0.963 | S. cerevisiae strains, strain wild type, active compounds read low 0.995
